This passage reports inhibition results from PubChem BioAssay AID1259422 (The Scripps Research Institute Molecular Screening Center, 2018).

The whole screen tested about 640,000 compounds, of which about 9,300 (1.5%) were called active. This is one part of a sample in which actives are shown more often than they occur. A number with no mark means an inactive call. Rule as the data show it: active = inhibition above about 32%; inactive = the rest.

A short description of the assay: TEAD-YAP interaction inhibition, primary screen, TEAD-YAP interaction inhibitor project, luminescence, HEK-TIYL cells (AID 1259422).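 Also: 0% = median of test compound wells and 100% = reference inhibitor wells.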 The settings on record: TEAD-Gal4/YAP UAS-luciferase luminescence, at 9.12 µM, hits give high values.
Broadly, the inhibition is the relative decrease from the control value, in per cent. In the case of `NC1=NC(=Nc2cc(Cl)cc(Cl)c2)c2ccccc21`, the inhibition was -2.03%.
Next, `O=C(CNc1cccc(Br)c1)Nc1ccccc1C(=O)Nc1ccccc1`: 2.84%.
As to `CCc1ccccc1N(CC(=O)Nc1cc(Cl)ccc1C)S(C)(=O)=O`, the inhibition is 1.56%.
On to `COC(=O)c1c(NC(=O)c2cc3ccccc3oc2=O)sc2c1CCCC2`, for which the inhibition is -7.92%.
With `COc1ccc(C)cc1S(=O)(=O)N1CCN(C)CC1`, the inhibition was 13.6%.
Next, `CCNS(=O)(=O)c1ccc(NC(=O)CCOCC)cc1`: 9.16%; `CCOC1=C/C(=C/c2c(N)n3nc(C(C)C)sc3nc2=O)C=CC1=O`: 9.9%.
With `Cc1occc1C(=O)Nc1cccc(O)c1`, the inhibition is 37.5% (active).
Take `CC1CCCN(C(=O)CN2C(=O)c3ccccc3S2(=O)=O)C1` (centres undefined): the inhibition is 32.8% (active).
Next, `CCOCCOC(=O)COc1ccc2c(C)cc(=O)oc2c1`: 3.62%.
Next, `CCC1CCCCN1C(=O)c1sc2ncnc(N3CCN(c4ccc(OC)cc4)CC3)c2c1C` (centres undefined): 7.77%.
To `CCC(C)c1ccccc1NC(=O)C(C)Cl` (centres undefined) belongs -3.45%; to `COc1cccc(C(=O)NC2(C(F)(F)F)NC(=O)N(c3ccccc3)C2=O)c1` (centres undefined), 8.83%.
Take `FC(F)(F)c1cccc(CNc2nc(N3CCN(c4ccccn4)CC3)nc3c2ncn3-c2ccsc2)c1`: the inhibition is -7.69%.
With `Cc1nc(C)c(-c2csc(Nc3ccc(Br)cc3)n2)s1`, the inhibition is 52.5% (active).
Next, `COc1ccc2c(c1)CC(C(=O)Nc1ccc(-c3cn[nH]c3)cc1O[C@H]1CCOC1)CO2` (some centres undefined): 22.3%; `COc1ccc(CCNc2nc(-c3c(C)noc3C)nc3c2ncn3Cc2ccc(C(F)(F)F)cc2)cc1`: 40.4% (active).
Take `CCc1cc2c(C)cc(=O)oc2cc1OCC(=O)NCc1ccco1`: the inhibition is 42.8% (active).
Next, `COc1ccccc1-c1cnnc(N/N=C/c2cccc(OC)c2OCC(=O)O)n1`: 15%; `O=[N+]([O-])c1cccc(S(=O)(=O)NNc2ccccc2)c1`: 2.84%; `CCCN1CCc2nc(NC(=O)COc3ccc(Cl)cc3Cl)sc2C1`: 45% (active).
To `COC(=O)/C=C(C(=O)OC)/C(C(=O)OC)=C1\Nc2ccccc2NC1=O` belongs 8.52%.
Next, `Cc1ccc(-c2nc3ccccc3s2)cc1NC(=O)c1sc2ccccc2c1Cl`: -13.1%.
`N#Cc1cccc(-c2ccnc(Nc3ccc(N4CCOCC4)cc3)n2)c1`: the inhibition is -9.11%.
As to `CCC(=O)Nc1ccccc1-c1nnn(CC(=O)Nc2ccc(CC)cc2)n1`, the inhibition is 12.7%.
To `CCOc1cc(/C=C2\SC(=S)NC2=O)cc(Br)c1OC` belongs -5.88%.
To `COc1cc(Nc2nc(-c3ccc(C(=O)NC4CC4)cc3)nc3c2ncn3-c2ccsc2)cc(OC)c1OC` belongs 22.8%; to `Cn1cc(-c2cc(Nc3ccc(N4CCOCC4)cn3)ncc2Cl)cn1`, 38.9% (active).
Consider `CCOC(=O)C1=C(C)NC(=S)NC1c1cc(OC)ccc1Br` (centres undefined), for which the inhibition is -4.97%.
`Cc1nc2ccccn2c1C(=O)NCc1nc(-c2ccccc2)no1`: the inhibition is 36.5% (active).
On to `COc1cc(C(=O)N/N=C/c2c(Cl)[nH]c(=O)n2-c2ccccc2)cc(OC)c1OC`, for which the inhibition was 72.6% (active).
Next, `Cc1cccc2c1CC(=O)NC21CCN(Cc2ccc3ccccc3c2)CC1`: 7.07%.
To `O=C(Nc1cccc(NC(=O)c2cccc(Cl)c2Cl)c1)c1ccco1` belongs -0.83%; to `COc1ccc(-c2csc(N3CCC(C)CC3)n2)cc1`, -61.1%.
Consider `COc1ccc(C(=O)CSc2n[nH]c(C)n2)cc1`, for which the inhibition is -4.7%.
`Nc1nc(NCc2cccnc2)nc2c1ncn2-c1ccsc1`: the inhibition is -5.56%.
Take `O=C(CSc1n[nH]c(=O)[nH]c1=O)N/N=C/c1cccnc1`: the inhibition is 10.8%.
As for `CCOC(=O)c1c(-c2cccc3ccccc23)csc1NC(=O)/C=C/C(=O)O`, the inhibition is 33.5% (active).
Take `CC(C)C(=O)NCC1CCC2(CCN(Cc3ccc4ccccc4c3)CC2)O1` (centres undefined): the inhibition is 9.09%.
To `COC(=O)C(NNc1ccccc1C)(NC(=O)c1ccc(Cl)cc1)C(F)(F)F` (centres undefined) belongs -4.69%.
Next, `COc1ccc(-c2c(Nc3cccc(C)c3)c(=O)c2=O)cc1`: 4.83%.
Next, `CC(C)(C)C(=O)Nc1ccc(C(=O)Nc2nccs2)cc1`: 53.9% (active).
Consider `CCC(C)c1ccccc1NC(=O)CN(C)CC(=O)Nc1ccccc1SC` (centres undefined), for which the inhibition is 36.5% (active).
Regarding `O=C1NC2(CCN(C(=O)C3CCN3C3CCCCC3)CC2)Nc2ccccc21` (centres undefined), the inhibition is 7.24%.
Next, `CSc1ccccc1NC(=O)Cn1nc(C)c([N+](=O)[O-])c1C`: -7.74%; `NC(=O)COC(=O)c1cccc(S(=O)(=O)NCc2ccccc2)c1`: -3.84%; `COCCNc1nc(-c2c[nH]c3ccccc23)cs1`: 0.65%.
As to `CCc1ccc(N/C(N)=N/c2nc(C)cc(C)n2)cc1`, the inhibition is 23.8%.
To `CC1=CN2C(=N)/C(=C/c3cc(C)n(-c4ccc(F)cc4)c3C)C(=O)N=C2S1` belongs -6.11%; to `Cc1cc(C)cc(NC2=C(N3CCN(C)CC3)C(=O)c3ccccc3C2=O)c1`, 14.2%.
Turning to `Cc1ccc(C)c(C(=O)Nc2ccc3c(c2)N(S(=O)(=O)c2ccc(F)cc2)CCC3)c1`, the inhibition was -2.68%.
Next, `CCCCOc1ccc(-c2[nH]nc3c2C2(C(=O)Nc4ccc(C)c(Br)c42)C(C#N)=C(N)O3)cc1` (centres undefined): 3.07%; `CCOC(=O)C(=O)C(C#N)c1ccc(OC(C)C)cc1` (centres undefined): 2.75%.
With `CC(C)n1c(Nc2ccc(N3CCOCC3)cc2)nc2c(NCCc3ccc(O)cc3)ncnc21`, the inhibition was 12.6%.
To `Cc1cc(NCCCn2ccnc2)n2nc(C)c(-c3cccs3)c2n1` belongs -74.5%; to `Cc1ccc(C2CC(=O)C3=C(C2)Nc2ccccc2N(C(=O)C(F)(F)F)C3c2cccc(Br)c2)cc1` (centres undefined), 7.36%.
To `COc1ccc(N2Cc3cccc(C(=O)NCC(OC)OC)c3C2=O)cc1` belongs -8.73%.
With `O=C(Cn1cnc2ccccc2c1=O)NCc1ccccc1`, the inhibition is 2.51%.
`CCOC(=O)c1ccccc1NC(=O)/C=C/c1ccc(OC)cc1`: the inhibition is 4.72%.
To `CC(C)N(CCNC(=O)c1ccnc(Nc2ccc(C(F)(F)F)cc2)c1)C(C)C` belongs -16%; to `CCCCNc1cc(-c2cccc(OC)c2)ncn1`, 64.6% (active).
To `O=C(NCCOc1ccccc1)c1cnc(N2CCCC2CO)s1` (centres undefined) belongs 81.8% (active); to `CCOC(=O)C1=C(c2ccccc2)N=c2s/c(=C\c3ccc4c(c3)OCO4)c(=O)n2C1c1ccc(OC)c(OC)c1` (centres undefined), 6.04%.
On to `COc1cc(NS(=O)(=O)c2ccc3ccccc3c2)c2ncccc2c1`, for which the inhibition is 38.5% (active).
To `COc1ccc(C2CCN(C(=O)C3CCCO3)CC2)cc1` (centres undefined) belongs -7.42%.
`CC(C)n1cnc2c(NCCCN3CCCC3=O)nc(Nc3ccc(-n4ccnc4)cc3)nc21`: the inhibition is 44.4% (active).
Next, `N#Cc1ccc(-c2cccs2)nc1SCc1ccc(Br)cc1`: -20.2%; `O=C(CO/N=C/c1ccccc1)N=Nc1c(O)[nH]c2ccccc12`: 5.66%; `COC(=O)C1=C(C)NC(=O)/C1=C\c1cccc(OCc2ccccc2)c1`: -0.2%.
Take `c1ccc(Nc2nc(Nc3ccc(N4CCOCC4)cc3)c3ncn(-c4ccccc4)c3n2)cc1`: the inhibition is 3.79%.
Consider `Cc1cc(Cl)cc(Cl)c1OCCOCCN(C)CCO`, for which the inhibition was 3.38%.
In the case of `Cc1cccc(Cc2cnc(NC(=O)COc3cccc(C)c3)s2)c1`, the inhibition is 5.87%.
Next, `OC(COc1ccccc1CNCCN1CCCCC1)CN1CCc2ccccc2C1` (centres undefined): 2.84%.
Next, `COc1ccc(Cc2nnc(N/N=C/c3ccccc3O)[nH]c2=O)cc1OC`: 85.4% (active); `CC(=O)Nc1ccc(NC(=O)C(=O)NCc2ccc(F)cc2)cc1`: 0.35%; `CC(NC(=O)COC(=O)c1cccc(NS(C)(=O)=O)c1)C12CC3CC(CC(C3)C1)C2` (centres undefined): -4.62%.
For `Cc1cc(C)cc(N2C(=O)N(c3cccc(Cl)c3)C3CS(=O)(=O)CC32)c1` (centres undefined), the inhibition is -20.4%.
Next, `CCOc1ccccc1NS(=O)(=O)c1ccc2c(c1)NC(=O)C(C)C(=O)N2` (centres undefined): -5.49%; `COc1cc2c(cc1/C=C1/NC(=O)N(Cc3ccccc3Cl)C1=O)OCO2`: -0.77%; `CC(C)n1cnc2c(NC3CCN(Cc4ccccc4)CC3)nc(NC3CCN(Cc4ccccc4)CC3)nc21`: 23.1%.
For `CC1=C(C(=O)Nc2nc3ccccc3s2)C(c2ccsc2)C2=C(CCCC2=O)N1` (centres undefined), the inhibition was 12.1%.
Turning to `Cc1nc2ccccn2c1C(=O)NCc1ccc(Oc2ccccc2)cc1`, the inhibition is 62.4% (active).
Next, `O=C(Nc1ccc([N+](=O)[O-])cc1Cl)c1ccccc1Br`: 12.3%; `C/C(CC(=O)Nc1cccc2ccccc12)=N\NC(=O)c1cccnc1`: -13.7%; `CCOC(=O)C1CCN(Cn2[nH]c3nc4ccccc4n3c2=S)CC1`: -6.77%.
`Cc1ccc(N=C2NC(=O)C(Cc3ccccc3Cl)S2)cc1` (centres undefined): the inhibition was 33.1% (active).
Next, `CC(C)[C@@H](Cn1nnc2ccccc21)NC(=O)c1ccc(N2CCCCS2(=O)=O)cc1`: -3.11%; `O=C(NCCCN1CCCC1=O)c1ccc2c(c1)N(Cc1ccccc1)C(=O)CS2=O` (centres undefined): -1.97%; `Cc1ccc(CC(=O)O/N=C(\N)c2ccc(Br)cc2)cc1`: -13%.
Next, `CCN(CC)C(=O)C1CCCN(c2nc(NC3CC3)c3ncn(-c4ccccc4)c3n2)C1` (centres undefined): 9.83%; `O=C(COc1ccc([N+](=O)[O-])cc1)Nc1ccc2oc(-c3cccc(F)c3)nc2c1`: -7.11%; `COc1ccc(-c2nc3ncnc(NCCN4CCOCC4)c3[nH]2)cc1`: -0.6%.
Next, `Cc1ccc(S(=O)(=O)Oc2ccc(Br)cc2C=O)cc1`: 31.9% (active).
With `CC1CN(Cc2cccc3ncccc23)Cc2ccccc2O1` (centres undefined), the inhibition is -3.29%.
